# Measured values: PubChem BioAssay (NCATS)
# Results filed as inconclusive are left out. A call without a number means that no potency is given here. Active and inactive are the calls of the source. Calls come from the whole dose curve; as a rule, active = well fitted inhibition curve with a large enough effect; inconclusive = small, poorly fitted or top-dose-only effect; inactive = flat fitted curve, though single readings scatter.
# Molecular target: Ubiquitin carboxyl-terminal hydrolase 1 (Homo sapiens) (UniProt O94782)
# Assay: Inhibitors of USP1/UAF1: Pilot qHTS (AID 504865); note: nearly all actives have a fitted effect of over 35% in size
# Settings: purified USP1/UAF1, Ub-rhodamine cleavage fluorescence; series mostly up to 114 µM
# Procedure, shortened: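 1nM USP1/UAF1 + cpd, 15 min RT; start w/ Ub-Rho 150nM final; kinetic FL 480/540 nm, 6 reads q60 s. Buffer 50mM HEPES pH 7.8, 0.5mM EDTA, 1mM TCEP, 0.01% Tween-20, 0.1 mg/ml BSA.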
# Potency is the fitted concentration of half-maximal effect.
# Ubiquitin carboxyl-terminal hydrolase 1 (Homo sapiens), sequence (O94782 whole entry, looked up): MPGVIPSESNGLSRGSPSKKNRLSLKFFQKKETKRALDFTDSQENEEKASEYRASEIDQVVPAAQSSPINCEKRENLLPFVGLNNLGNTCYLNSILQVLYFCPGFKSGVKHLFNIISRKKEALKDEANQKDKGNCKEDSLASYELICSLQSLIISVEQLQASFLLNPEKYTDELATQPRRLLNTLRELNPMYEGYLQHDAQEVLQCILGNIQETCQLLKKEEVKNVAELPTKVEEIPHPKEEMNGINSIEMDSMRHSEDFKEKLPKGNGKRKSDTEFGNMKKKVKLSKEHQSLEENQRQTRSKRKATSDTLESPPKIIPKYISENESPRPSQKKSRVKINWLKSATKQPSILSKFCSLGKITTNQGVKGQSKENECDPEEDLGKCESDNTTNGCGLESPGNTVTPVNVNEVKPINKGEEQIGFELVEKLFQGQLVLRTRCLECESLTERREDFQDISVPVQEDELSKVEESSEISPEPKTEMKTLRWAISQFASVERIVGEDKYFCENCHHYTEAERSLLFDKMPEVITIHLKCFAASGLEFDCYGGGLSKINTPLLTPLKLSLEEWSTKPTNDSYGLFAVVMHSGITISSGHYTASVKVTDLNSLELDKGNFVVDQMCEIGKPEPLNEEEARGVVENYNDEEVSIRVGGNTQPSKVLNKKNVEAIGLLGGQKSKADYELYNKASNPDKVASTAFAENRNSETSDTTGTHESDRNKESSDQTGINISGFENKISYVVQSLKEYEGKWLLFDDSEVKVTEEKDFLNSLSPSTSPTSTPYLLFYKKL
row,SMILES,Potency
1,COC(=O)CCC[N+](C)(C)C,inactive
2,[O]=[Bi][O]C(=O)[O][Bi]=[O],inactive
3,COC(=O)CC[C@H](N)C(=O)O,inactive
4,CCSc1ccc2c(c1)N(CCCN1CCN(C)CC1)c1ccccc1S2,inactive
5,CN(C)C=Nc1c(I)cc(I)c(CCC(=O)O)c1I,inactive
6,O=C(Nc1ccc(O)cc1)c1ccccc1O,inactive
7,C=Cc1ccc(S(=O)(=O)O)cc1,inactive
8,CC1(O)CCC(C(C)(C)O)CC1 (centres undefined),inactive
9,CN1CCc2c(c3ccccc3n2Cc2ccccc2)C1,inactive
10,O=P(O)(O)OP(=O)(O)O,inactive
11,CCCCCCCCCC(=O)NO,inactive
12,CCCCCc1ccc(C)cc1O,35.5 µM (active)
13,CCCCCCCCCCCCCCCCCC[N+](C)(C)CCC[Si](OC)(OC)OC,inactive
14,Cc1cccc(C)c1NC(=O)NC1=CCCN1C,inactive
15,CCN(CC)CCOC(=O)c1cccnc1,inactive
16,c1ccc(-n2cnnn2)cc1,inactive
17,NC(=S)NS(=O)(=O)c1ccc(N)cc1,inactive
18,C#C[C@]1(O)CC[C@@H]2[C@H]3CCC4=CC(=O)CC[C@H]4[C@H]3C(=C)C[C@@]21CC,inactive
19,O=S(=O)(O)CCCS(=O)(=O)O,inactive
20,CN(Cc1ccccc1)Cc1ccccc1,inactive

row,SMILES,Potency
1,CCOC(=O)c1c[nH]c2cc(OCC(C)C)c(OCC(C)C)cc2c1=O,inactive
2,Cc1cccc(C)c1NC(=O)C1CCCCN1C (centres undefined),inactive
3,CCc1ncnc2cc(OC)c(OC)cc12,inactive
4,F[Si-2](F)(F)(F)(F)F,inactive
5,COC(=O)[C@@H](N)CS,inactive
6,Nc1nc(=O)n([C@@H]2CS[C@H](CO)O2)cc1F,inactive
7,CCN(CC)CCC(=O)N1c2ccccc2Sc2ccc(Cl)cc21,inactive
8,OCCCNc1ccccc1,inactive
9,O=C(O)c1ccc(NC(=O)[C@H](Cc2ccc(O)cc2)NC(=O)c2ccccc2)cc1,inactive
10,CCOc1ccc(NC(=S)Nc2ccc(OCC)cc2)cc1,inactive
11,COc1cc(C)c(/C=C/C(C)=C/C=C/C(C)=C/C(=O)O)c(C)c1C,50.1 µM (active)
12,COc1ccc(/C=C/C(=O)O)cc1,inactive
13,CCCC(CCC)C(=O)OC1C[C@H]2CC[C@@H](C1)[N+]2(C)C (some centres undefined),inactive
14,O=C(O)/C=C/C(=O)Nc1ccc(S(=O)(=O)Nc2nccs2)cc1,inactive
15,CO,inactive
16,NCC[C@H](O)C(=O)N[C@@H]1C[C@H](N)[C@@H](O[C@H]2O[C@H](CN)CC[C@H]2N)[C@H](O)[C@H]1O[C@H]1O[C@H](CO)[C@@H](O)[C@H](N)[C@H]1O,inactive
17,CC(C)=CCC/C(C)=C/CC/C(C)=C/CC/C=C(\C)CC/C=C(\C)CCC=C(C)C,inactive
18,FCOC(C(F)(F)F)C(F)(F)F,inactive
19,CNC(=O)OCc1cccc(COC(=O)NC)n1,inactive
